Data published in PubChem BioAssay (NCATS).
Inconclusive results are not listed. Calls of active or inactive are those of the source. Calls follow the shape of the dose curve; as a rule, active = well fitted curve in the direction sought with a large enough effect; inconclusive = small, poorly fitted or top-dose-only effect, or another doubt; inactive = no such curve, though single readings can be large; an effect the other way counts as inactive or inconclusive.

Tests used:
CRL-7250 = normal cell line; assay: Cytotoxic Profiling of Annotated Libraries Using Quantitative High-Throughput Screening (AID 1296008); conditions: Five cell lines viability, CellTiter-Glo ATP luminescence, 48-72 h; max response: active compounds read low; also: nearly all actives have a fitted effect of over 60% in size; as to max response: % is scaled to controls: 0 for no effect and ±100 for the full control effect
Summary of the method: (§1)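 Cytotoxicity was measured as CellTiter-Glo ATP luminescence, read after 10 min at room temperature. Compound treatment of the cells lasted 48 or 72 hr at 37 degrees Celsius in a qHTS format.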

HEK293 = assay: as above; conditions: Five cell lines viability, CellTiter-Glo ATP luminescence, 48-72 h; max response: active compounds read low
Summary of the method: as §1

HaCat = assay: as above; conditions: Five cell lines viability, CellTiter-Glo ATP luminescence, 48-72 h; max response: active compounds read low
Summary of the method: as §1

KB-3-1 = assay: as above; conditions: Five cell lines viability, CellTiter-Glo ATP luminescence, 48-72 h; max response: active compounds read low
Summary of the method: as §1

NIH3T3 [1] = assay: as above; conditions: Five cell lines viability, CellTiter-Glo ATP luminescence, 48-72 h; max response: active compounds read low
Summary of the method: as §1

HEK293T = assay: qHTS assay to identify novel small-molecules to repurpose for Merkel cell carcinoma treatment (AID 1296009); conditions: MCC and control cell lines, CellTiter-Glo viability, 72 h; series mostly up to 44.8 µM; also: nearly all actives have a fitted effect of over 60% in size
Summary of the method: (§2)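 72 hr, 37 degree celsius; NPC 8-pt / MIPE 11-pt dose response; compound pinned in DMSO; CellTiter-Glo, 10 min RT, luminescence; normalized to no-cell and DMSO controls.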

NIH3T3 [2] = assay: as above; conditions: MCC and control cell lines, CellTiter-Glo viability, 72 h; at 44.8 µM (top of the series) unless noted
Summary of the method: as §2

C33A = assay: Primary qHTS to identify gynecologic anti-cancer compounds using libraries of approved drugs and bioactive compounds (AID 1345084); conditions: Gynecologic cancer cell panel viability, ATPlite luminescence, 48 h; series mostly up to 57.5 µM; also: % is scaled to controls: 0 for no effect and ±100 for the full control effect; nearly all actives have a fitted effect of over 55% in size
Summary of the method: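 In this quantitative HTS, cell killing is estimated from loss of ATP-dependent luciferase light. Cells see five compound concentrations over a 48 h exposure.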

CC(/C=C/C1(O)C(C)(C)CC(O)CC1(C)O)OC1OC(CO)C(O)C(O)C1O (configuration not stated)
inactive: outcome (CRL-7250) | outcome (HEK293) | max response (HaCat) -8.69% | outcome (KB-3-1) | outcome (NIH3T3 [1]) | Potency (HEK293T) | outcome (NIH3T3 [2]) inactive [at 17.4 µM] | Potency (C33A)

C=C1CCC2C(C)(COC3OC(COC(=O)CC(=O)O)C(O)C(O)C3O)CCCC2(C)C1CCC1=CCOC1=O (configuration not stated)
inactive: outcome (CRL-7250) | outcome (HEK293) | max response (HaCat) -2.95% | outcome (KB-3-1) | outcome (NIH3T3 [1]) | Potency (HEK293T) | outcome (NIH3T3 [2]) inactive [at 17.4 µM] | Potency (C33A)

C[C@@H]1O[C@@H](O[C@H]2[C@H](OC(=O)[C@]34CCC(C)(C)C[C@H]3C3=CCC5[C@@]6(C)CC[C@H](O[C@@H]7O[C@H](CO[C@@H]8OC[C@H](O)[C@H](O)[C@H]8O)[C@@H](O)[C@H](O)[C@H]7O)C(C)(C)C6CC[C@@]5(C)[C@]3(C)C[C@H]4O)OC[C@@H](O)[C@@H]2O)[C@H](O)[C@H](O)[C@H]1O[C@@H]1OC[C@H](O)[C@H](O[C@@H]2OC[C@@H](O)[C@H](O)[C@H]2O)[C@H]1O (some centres not stated)
inactive: max response (CRL-7250) -0.806% | outcome (HEK293) | max response (HaCat) -0.578% | outcome (KB-3-1) | outcome (NIH3T3 [1]) | outcome (HEK293T) inactive [at 9.27 µM] | outcome (NIH3T3 [2]) inactive [at 9.27 µM] | activity change, negative = cytotoxicity (C33A) 2.46% [at 6.55 µM]

CC(=O)OC[C@]1(O)[C@H]2[C@H](OC(=O)CC(C)C)OC=C(CO[C@@H]3O[C@H](CO)[C@@H](O)[C@H](O)[C@H]3O)[C@H]2C[C@@H]1O
inactive: outcome (CRL-7250) | outcome (HEK293) | max response (HaCat) -3.61% | outcome (KB-3-1) | outcome (NIH3T3 [1]) | Potency (HEK293T) | outcome (NIH3T3 [2]) inactive [at 17.4 µM] | Potency (C33A)

C=C(C)C1CC2(CO)C(=CC1=O)CCC(O)C2C (configuration not stated)
inactive: max response (CRL-7250) 3.39% | outcome (HEK293) | max response (HaCat) -2.77% | max response (KB-3-1) 4.67% | outcome (NIH3T3 [1]) | Potency (HEK293T) | outcome (NIH3T3 [2]) | Potency (C33A)

CC1CCC2C(C(=O)O)=CC3CC(C)(C)CC132 (configuration not stated)
inactive: max response (CRL-7250) 3.63% | outcome (HEK293) | max response (HaCat) -7.87% | max response (KB-3-1) 3% | outcome (NIH3T3 [1]) | Potency (HEK293T) | outcome (NIH3T3 [2]) | Potency (C33A)

CC1C/C=C/C=C\CCCCC(O)C/C=C/C(=O)O1 (configuration not stated)
inactive: max response (CRL-7250) 4.17% | outcome (HEK293) | max response (HaCat) -3.25% | max response (KB-3-1) 1.87% | outcome (NIH3T3 [1]) | Potency (HEK293T) | outcome (NIH3T3 [2]) | Potency (C33A)

CC(C)(C)NCC(O)COc1cccc2c1CCCC2=O (configuration not stated)
inactive: outcome (CRL-7250) | outcome (HEK293) | max response (HaCat) -7.74% | outcome (KB-3-1) | outcome (NIH3T3 [1]) | Potency (HEK293T) | outcome (NIH3T3 [2]) | Potency (C33A)

CC(=O)OC1C(O)CC(O[C@@H]2O[C@H](CO)[C@@H](O)[C@H](O)[C@H]2O)C2CCC3C(=O)OC(c4ccoc4)CC3(C)C21 (some centres not stated)
inactive: max response (CRL-7250) -4.25% | outcome (HEK293) | max response (HaCat) -6.02% | max response (KB-3-1) 0.494% | outcome (NIH3T3 [1]) | Potency (HEK293T) | outcome (NIH3T3 [2]) inactive [at 17.4 µM] | Potency (C33A)

C=C1CC2C3(C)C(O)CC(=O)C(C)(C)C3C(OC(C)=O)C(OC(C)=O)C2(C)C2C(=O)OC(C)(C(=O)OC)C(=O)C12C (configuration not stated)
inactive: outcome (CRL-7250) | outcome (HEK293) | max response (HaCat) 3.78% | max response (KB-3-1) 5.29% | outcome (NIH3T3 [1]) | Potency (HEK293T) | outcome (NIH3T3 [2]) inactive [at 17.4 µM] | Potency (C33A)

COC1=CC(=O)O[C@@H](/C=C/c2ccccc2)[C@@H]1O
inactive: outcome (CRL-7250) | outcome (HEK293) | max response (HaCat) 4.5% | outcome (KB-3-1) | outcome (NIH3T3 [1]) | Potency (HEK293T) | outcome (NIH3T3 [2]) | Potency (C33A)

N#CC1C(=O)Nc2scc(-c3ccc(-c4ccccc4O)cc3)c2C1=O (configuration not stated)
inactive: max response (CRL-7250) -4.61% | outcome (HEK293) | max response (HaCat) 1.11% | outcome (KB-3-1) | outcome (NIH3T3 [1]) | Potency (HEK293T) | outcome (NIH3T3 [2]) | Potency (C33A)

COC1CC(OC2CCC3(C)C(=CCC4C3CCC3(C)C(C(C)O)CCC43O)C2)OC(C)C1OC1OC(C)C(OC2OC(COC3OC(COC4OC(CO)C(O)C(O)C4O)C(O)C(O)C3O)C(O)C(O)C2O)C(OC)C1O (configuration not stated)
inactive: max response (CRL-7250) -10.5% | outcome (HEK293) | max response (HaCat) -1.65% | outcome (KB-3-1) | outcome (NIH3T3 [1]) | outcome (HEK293T) inactive [at 9.27 µM] | outcome (NIH3T3 [2]) inactive [at 9.27 µM] | activity change, negative = cytotoxicity (C33A) 3.94% [at 11.6 µM]

COc1ccc([C@@H]2N[C@H](C(=O)O)Cc3c2[nH]c2ccccc32)cc1CN1CCN(c2ccccc2F)CC1
inactive: max response (CRL-7250) -3.7% | outcome (HEK293) | max response (HaCat) 1.36% | max response (KB-3-1) -4.47% | outcome (NIH3T3 [1]) | Potency (HEK293T) | outcome (NIH3T3 [2]) | Potency (C33A)
